Reference: the supplement of paper PMC7156485
± gives the standard deviation of the averaged measurements.

Legend:
Details in all cases: concentration: 10 µM; 24 h
HCC1569 [1] = experiment: cell number relative to DMSO (% of DMSO); higher = more cells (less growth inhibition / toxicity)
Summary of the method: (§1)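 H1.0 nuclear intensity or cell number is expressed as percent of the plate control, with the median of replicates taken. HCC1569 and TDF cells were treated with compounds at 10 µM for 24 h at 37 °C, in triplicate, then fixed and immunostained for H1.0 with DAPI as a nuclear stain. HCC1569 values were smoothed to correct for positional effects.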

TDF [2] = experiment: as above
Summary of the method: as §1

TDF [3] = experiment: H1.0 immunofluorescence intensity relative to DMSO (% of DMSO); higher = stronger H1.0 induction, active = 120 or more
Summary of the method: as §1

HCC1569 [4] = experiment: H1.0 immunofluorescence intensity relative to DMSO (% of DMSO); higher = stronger H1.0 induction, active = 140 or more
Summary of the method: as §1
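For H1.0 immunofluorescence intensity relative to DMSO in this document: TDF is a line of transformed human dermal fibroblasts of mesenchymal origin.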
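For cell number relative to DMSO in this document: TDF denotes transformed human dermal fibroblasts of mesenchymal origin.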

Compound | cell number (HCC1569 [1]) | cell number (TDF [2]) | H1.0 immunofluorescence intensity (TDF [3]) | H1.0 immunofluorescence intensity (HCC1569 [4])
Oc1cc(O)cc(C=Cc2ccc(O)c(O)c2)c1 [Piceatannol] | 90.4 ± 5.3 | 93.7 ± 4.5 | 97.2 (inactive) | 114 (inactive)
COc1cc2ncnc(Nc3cccc(Cl)c3)c2cc1OC [Tyrphostin AG 1478] | 92.8 | 94.6 | 96.2 (inactive) | 119 (inactive)
CC(C=CC1=C(C)CCCC1(C)C)=CC=CC(C)=CC(=O)O [Retinoic Acid] | 98.1 ± 2.9 | 109 ± 5.1 | 90.8 (inactive) | 121 (inactive)
CC1c2cccc(O)c2C(O)=C2C(=O)C3(O)C(O)=C(C(N)=O)C(=O)C(N(C)C)C3C(O)C21.Cl (stereo unspecified) [Doxycycline hydrochloride] | 96.5 | 107 | 96.9 (inactive) | 105 (inactive)
CCCCCC=CCC=CCCCCCCCCCCC(=O)O [12(Z), 15(Z)-Heneicosadienoic acid] | 100 | 103 | 94.4 (inactive) | 105 (inactive)
COc1ccc(C(=O)Nc2c(Cl)cncc2Cl)cc1OC1CCCC1 | 102 | 93.3 | 91 (inactive) | 106 (inactive)
CC(O)C1C(=O)N2C(C(=O)O)=C(SC3CNC(C(=O)N(C)C)C3)C(C)C12 (stereo unspecified) [Meropenem] | 105 | 98.2 | 97 (inactive) | 94.3 (inactive)
CCCCCC#CCC(O)C=CC=CC=CC(O)CCCC(=O)O (stereo unspecified) [14,15-Dehydroleukotriene B4] | 101 | 96.7 | 105 (inactive) | 101 (inactive)
CCCCCC=CCC=CCC=CCCCCC(=O)O [6(Z), 9(Z), 12(Z)-Octadecatrienoic Acid] | 101 | 93.2 | 91.1 (inactive) | 105 (inactive)
